Data reported in PubChem BioAssay AID1159580 (chemical genetic matrix, 2015).
Among all 5,500 compounds or so, about 2,000 (36%) were called active. About 18% were inconclusive and are not listed. Cut-off read from the data, not from the text of the source: active = normalized growth mostly below about 0.91 (no sharp cut-off); inconclusive = no clear call, values can overlap the other calls; inactive = mostly above about 0.92. This is one part of the list.

Test: chemical genetic growth profiling, strain panel (AID 1159580);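 note: tested at 20 µM; growth read once vehicle control cultures reached saturation at 30 °C; 1 = growth at the plate median or of vehicle wells; lower values mean less growth of the strain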
Conditions: S. cerevisiae deletion strains, growth OD

Measured: normalized growth

COC(=O)c1c(OC)cc2c(c1C)Oc1c(Cl)c(OC(C)=O)c(Cl)c(C)c1C(=O)O2
inactive: locus YAL021C, strain ccr4, active compounds read low 1.02 | locus YAL026C, strain drs2, active compounds read low 1 | locus YAL030W, strain snc1, active compounds read low 0.994 | locus YBL061C, strain skt5, active compounds read low 0.977 | locus YBR009C, strain hhf1, active compounds read low 1.02 | locus YBR021W, strain FUR4, active compounds read low 1.03 | locus YBR023C, strain chs3, active compounds read low 0.978 | locus YBR171W, strain sec66, active compounds read low 1 | locus YBR229C, strain ROT2, active compounds read low 0.989 | locus YBR231C, strain swc5, active compounds read low 0.987 | locus YBR279W, strain paf1, active compounds read low 0.982 | locus YCL011C, strain gbp2, active compounds read low 1.02 | locus YCL016C, strain dcc1, active compounds read low 0.99 | locus YCL029C, strain bik1, active compounds read low 1.01 | locus YCL061C, strain MRC1, active compounds read low 1.01 | locus YCL069W, strain vba3, active compounds read low 0.998 | locus YCR088W, strain abp1, active compounds read low 0.988 | locus YDL005C, strain med2, active compounds read low 1 | locus YDL035C, strain GPR1, active compounds read low 1.01 | locus YDL040C, strain nat1, active compounds read low 0.955 | locus YDL074C, strain BRE1, active compounds read low 1.05 | locus YDL101C, strain DUN1, active compounds read low 1.01 | locus YDL134C, strain PPH21, active compounds read low 1.02 | locus YDL185W, strain tfp1, active compounds read low 1.01 | locus YDL192W, strain arf1, active compounds read low 1.01 | locus YDR001C, strain nth1, active compounds read low 0.992 | locus YDR069C, strain doa4, active compounds read low 0.998 | locus YDR101C, strain arx1, active compounds read low 1.01 | locus YDR137W, strain rgp1, active compounds read low 0.947 | locus YDR159W, strain sac3, active compounds read low 0.948 | locus YDR162C, strain NBP2, active compounds read low 1.03 | locus YDR195W, strain ref2 1.03 | locus YDR297W, strain sur2, active compounds read low 1 | locus YDR318W, strain mcm21, active compounds read low 1 | locus YDR334W, strain swr1, active compounds read low 0.99 | locus YDR335W, strain msn5, active compounds read low 1 | locus YDR388W, active compounds read low 1.01 | locus YDR392W, strain spt3, active compounds read low 0.866 | locus YDR502C, strain sam2, active compounds read low 1 | locus YEL003W, strain gim4, active compounds read low 1 | locus YEL037C, strain rad23, active compounds read low 0.984 | locus YEL061C, strain CIN8 (second series), active compounds read low 0.979 | locus YEL061C, strain CIN8, active compounds read low 0.999 | locus YER015W, strain faa2, active compounds read low 1.01 | locus YER016W, strain bim1, active compounds read low 0.971 | locus YER110C, active compounds read low 1.02 | locus YER111C, strain swi4, active compounds read low 0.985 | locus YER155C, strain BEM2 (second series), active compounds read low 1.01 | locus YER155C, strain BEM2, active compounds read low 0.992 | locus YER167W, strain BCK2, active compounds read low 1.02 | locus YFR010W, strain ubp6, active compounds read low 0.975 | locus YGL078C, strain dbp3, active compounds read low 1.01 | locus YGL086W, strain mad1, active compounds read low 1.02 | locus YGL167C, strain pmr1, active compounds read low 0.942 | locus YGL173C, strain kem1, active compounds read low 0.983 | locus YGL227W, strain vid30, active compounds read low 1 | locus YGL240W, strain doc1, active compounds read low 0.964 | locus YGL248W, strain PDE1, active compounds read low 1.01 | locus YGL253W, strain hxk2, active compounds read low 0.977 | locus YGR078C, strain PAC10, active compounds read low 1.01 | locus YGR135W, strain pre9, active compounds read low 1.01 | locus YGR252W, strain gcn5, active compounds read low 1.11 | locus YHR013C, strain ard1, active compounds read low 0.966 | locus YHR027C, strain rpn1, active compounds read low 1 | locus YHR030C, strain SLT2, active compounds read low 1 | locus YHR079C, strain IRE1 (second series), active compounds read low 0.997 | locus YHR094C, strain hxt1, active compounds read low 1.01 | locus YHR129C, strain ARP1, active compounds read low 1 | locus YHR142W, strain chs7, active compounds read low 0.985 | locus YHR200W, strain rpn10, active compounds read low 1.02 | locus YIL066C, strain RNR3, active compounds read low 1.03 | locus YIL073C, strain SPO22, active compounds read low 1.09 | locus YIL125W, strain kgd1, active compounds read low 1.02 | locus YIR030C, strain dcg1, active compounds read low 0.998 | locus YJL092W, strain hpr5, active compounds read low 0.992 | locus YJL095W, strain BCK1 (second series), active compounds read low 0.975 | locus YJL095W, strain BCK1, active compounds read low 1.02 | locus YJL115W, strain asf1, active compounds read low 0.996 | locus YJL129C, strain trk1, active compounds read low 1.01 | locus YJL134W, strain LCB3, active compounds read low 0.998 | locus YJL154C, strain vps35, active compounds read low 0.972 | locus YJL164C, strain tpk1, active compounds read low 1.01 | locus YJL166W, strain qcr8, active compounds read low 1.01 | locus YJL168C, strain set2, active compounds read low 0.996 | locus YJL187C, strain SWE1 (second series), active compounds read low 1.02 | locus YJL187C, strain SWE1, active compounds read low 0.975 | locus YJR043C, strain POL32, active compounds read low 1.04 | locus YKL009W, strain mrt4, active compounds read low 1.01 | locus YKL068W, active compounds read low 0.988 | locus YKL085W, strain MDH1 (second series), active compounds read low 1 | locus YKL085W, strain MDH1, active compounds read low 1 | locus YKL160W, strain elf1, active compounds read low 0.982 | locus YKL190W, strain CNB1, active compounds read low 1.01 | locus YKR001C, strain vps1, active compounds read low 1.04 | locus YKR026C, strain gcn3, active compounds read low 0.996 | locus YKR091W, strain srl3, active compounds read low 0.989 | locus YLL001W, strain dnm1, active compounds read low 0.992 | locus YLL026W, active compounds read low 1 | locus YLL041C, strain sdh2, active compounds read low 0.988 | locus YLR027C, strain aat2, active compounds read low 0.986 | locus YLR039C, strain RIC1, active compounds read low 1.02 | locus YLR058C, strain SHM2, active compounds read low 1 | locus YLR102C, strain apc9, active compounds read low 1.01 | locus YLR221C, strain rsa3, active compounds read low 1.01 | locus YLR258W, strain gsy2, active compounds read low 0.998 | locus YLR262C, strain YPT6 (second series), active compounds read low 0.979 | locus YLR262C, strain YPT6, active compounds read low 1.03 | locus YLR268W, strain sec22, active compounds read low 1.02 | locus YLR320W, strain mms22, active compounds read low 0.946 | locus YLR330W, strain CHS5, active compounds read low 0.998 | locus YLR342W, strain FKS1 (second series), active compounds read low 1.05 | locus YLR342W, strain FKS1, active compounds read low 0.978 | locus YLR357W, strain rsc2, active compounds read low 1.02 | locus YLR370C, strain arc18, active compounds read low 0.973 | locus YLR371W, strain rom2, active compounds read low 1.01 | locus YLR384C, strain iki3, active compounds read low 0.961 | locus YLR418C, strain cdc73, active compounds read low 1.07 | locus YML016C, strain PPZ1, active compounds read low 1 | locus YML032C, strain rad52, active compounds read low 1.02 | locus YML120C, strain ndi1, active compounds read low 1.01 | locus YML124C, strain tub3, active compounds read low 1.03 | locus YMR058W, strain fet3, active compounds read low 0.988 | locus YMR078C, strain ctf18, active compounds read low 1.01 | locus YMR125W, strain sto1, active compounds read low 0.997 | locus YMR129W, active compounds read low 0.999 | locus YMR205C, strain PFK2, active compounds read low 0.981 | locus YMR223W, strain ubp8, active compounds read low 1 | locus YMR231W, strain pep5, active compounds read low 0.974 | locus YMR263W, strain SAP30, active compounds read low 1.02 | locus YMR307W, strain GAS1, active compounds read low 1.03 | locus YNL067W, strain RPL9B, active compounds read low 1.02 | locus YNL071W, strain lat1, active compounds read low 0.997 | locus YNL209W, strain ssb2, active compounds read low 1.01 | locus YNL233W, strain BNI4, active compounds read low 1.03 | locus YNL248C, strain rpa49, active compounds read low 0.995 | locus YNL250W, strain rad50, active compounds read low 1.02 | locus YNL271C, strain bni1, active compounds read low 1.02 | locus YNL298W, strain CLA4, active compounds read low 1.03 | locus YNL307C, strain MCK1, active compounds read low 1 | locus YNL322C, strain KRE1 (second series), active compounds read low 1.02 | locus YNR049C, strain mso1, active compounds read low 0.982 | locus YNR052C, strain pop2, active compounds read low 1.01 | locus YOL006C, strain TOP1, active compounds read low 1.29 | locus YOL012C, strain htz1 1.01 | locus YOL147C, strain pex11, active compounds read low 0.999 | locus YOR001W, strain rrp6, active compounds read low 0.988 | locus YOR061W, strain CKA2, active compounds read low 1 | locus YOR069W, strain VPS5, active compounds read low 1.01 | locus YOR070C, strain gyp1, active compounds read low 0.974 | locus YOR080W, strain dia2, active compounds read low 0.977 | locus YOR083W, strain WHI5, active compounds read low 1.03 | locus YOR106W, strain vam3, active compounds read low 1.03 | locus YOR136W, strain idh2, active compounds read low 1.04 | locus YOR144C, strain elg1, active compounds read low 1 | locus YOR184W, strain ser1, active compounds read low 0.995 | locus YOR265W, strain rbl2, active compounds read low 0.981 | locus YOR270C, strain vph1, active compounds read low 0.96 | locus YOR290C, strain snf2, active compounds read low 0.999 | locus YOR316C, strain cot1, active compounds read low 1 | locus YPL051W, strain arl3, active compounds read low 0.976 | locus YPL055C, strain LGE1, active compounds read low 1.07 | locus YPL078C, strain atp4, active compounds read low 0.996 | locus YPL106C, strain sse1, active compounds read low 1.07 | locus YPL240C, strain hsp82, active compounds read low 1 | locus YPR119W, strain clb2, active compounds read low 1 | locus YPR141C, strain kar3, active compounds read low 1.01 | locus YPR163C, strain tif3, active compounds read low 1.02 | locus YPR167C, strain met16, active compounds read low 0.992 | strain wtn01, active compounds read low 1.03
